{"source": "the supplement of paper PMC7366291", "note": "Counter-ions that a name gives are not always drawn. ± gives the standard deviation or the standard deviation of the averaged measurements."}
{"system": "Danio rerio Tg(wt1b:EGFP) embryo, pronephros", "assay": "glomerular separation, fold change vs DMSO control; higher = glomeruli further apart (abnormal)", "settings": "25 µM; exposure: 24-48 hpf", "how_it_was_run": "(§1)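 Using a Fiji macro, distances and angles were calculated from 16 reference points set by hand on maximum projections of pronephroi imaged dorsally (470 nm, 10 z-slices) in agarose-filled 96-well plates. The dechorionated Tg(wt1b:EGFP) zebrafish embryos had received 25 μM compound in 0.5% DMSO in HEPES-buffered E3 with 0.003% PTU from 24 to 48 hpf at 28.5°C. Values more than 2 SD from a feature's mean were excluded. Each feature appears as a fold change over the mean of DMSO-treated embryos from the same day.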"}
{"molecule": "Cc1cn[nH]c1", "note": "[Fomepizole]", "glomerular separation": "0.953 ± 0.37"}
{"molecule": "COc1cc(-c2ccc(=O)[nH]n2)ccc1OC(F)F", "note": "[Zardaverine]", "glomerular separation": "1.12 ± 0.48"}
{"molecule": "CC(C)(C)NCC(O)c1cc(O)cc(O)c1", "note": "(stereo not given) [Terbutaline hemisulfate]", "glomerular separation": "1.1 ± 0.36"}
{"molecule": "Nc1nc(Cl)nc2c1ncn2[C@H]1C[C@H](O)[C@@H](CO)O1", "note": "[Cladribine]", "glomerular separation": "0.896 ± 0.38"}
{"system": "Danio rerio Tg(wt1b:EGFP) embryo, pronephros", "assay": "glomerular width (mean of left and right), fold change vs DMSO control; higher = wider glomerulus", "settings": "25 µM; exposure: 24-48 hpf", "how_it_was_run": "as §1"}
{"molecule": "C[C@]12C=CC(=O)C=C1CC[C@H]1[C@@H]3C[C@@H](O)[C@](O)(C(=O)CO)[C@@]3(C)C[C@H](O)[C@@]12F", "note": "[Triamcinolone]", "glomerular width": "1.23 ± 0.034"}
{"molecule": "O=C(Nc1ccc([N+](=O)[O-])cc1Cl)c1cc(Cl)ccc1O", "note": "[Niclosamide]", "glomerular width": "0.907 ± 0.04"}
{"molecule": "CC[C@]12CCCN3CCc4c(n(c5ccccc45)C(=O)C1)[C@@H]32", "note": "[Eburnamonine (-)]", "glomerular width": "0.922 ± 0.059"}
{"molecule": "CCOC(=O)C1=C(C)NC(C)=C(C(=O)OC)C1c1cccc([N+](=O)[O-])c1", "note": "(stereo not given) [Nitrendipine]", "glomerular width": "0.6357 ± 0.0031"}
{"molecule": "Clc1ccc2nsnc2c1NC1=NCCN1", "note": "[Tizanidine hydrochloride]", "glomerular width": "1.01 ± 0.016"}
{"molecule": "CCCCC(CC)CN1CN(CC(CC)CCCC)CC(C)(N)C1", "note": "(stereo not given) [Hexetidine]", "glomerular width": "0.9542 ± 0.0081"}
{"molecule": "CCN(CC)C(=O)C1(c2ccccc2)CC1CN", "note": "(stereo not given) [Milnacipran hydrochloride]", "glomerular width": "1.19 ± 0.037"}
{"molecule": "N=C(N)c1ccc(OCCCCCOc2ccc(C(=N)N)cc2)cc1", "note": "[Pentamidine isethionate]", "glomerular width": "0.99 ± 0.024"}
{"molecule": "C#CCN[C@@H]1CCc2ccccc21", "note": "[Rasagiline]", "glomerular width": "0.994 ± 0.012"}
{"molecule": "CC(C)(C(=O)c1cccnc1)c1cccnc1", "note": "[Metyrapone]", "glomerular width": "0.961 ± 0.039"}
{"molecule": "CCOC(=O)[C@H](CCc1ccccc1)N[C@H]1CCc2ccccc2N(CC(=O)O)C1=O", "note": "[Benazepril hydrochloride]", "glomerular width": "1.05 ± 0.023"}
